Screens: PubChem BioAssay, National Center for Advancing Translational Sciences (NCATS)
This is a sample that favours compounds with a hit; in the whole collection about 2.1% have one here.
Mito fusion act: mitochondrial division inhibition or fusion activation; Potency, µM (doses to about 46.1 µM), without a hit: top-dose growth rescue (activation), usual class: activators; AID 485298; actives 0.23% (n = 320,000); S. cerevisiae fusion-defective mutant growth rescue, CellTiterGlo 48 h; note: potency is the fitted concentration of half-maximal effect; % of control where 0% means no effect; nearly all actives have a fitted effect of over 45% in size
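Growth-rescue viability read-out: after 48 h at the non-permissive 37C in glycerol/ethanol YPEG, yeast mitochondrial fusion mutants are measured by CellTiterGlo luminescence; compounds (23 nl pinned per well) restoring growth score as division inhibitors or fusion activators.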
Giardia kill: Giardia lamblia killing. Giardia lamblia trophozoite viability. activity change, % at 7.66 µM, hits read low. actives 0.15% (n = 340,000). AID 540267; in the data active = activity change below about -80%; inconclusive = between about -30% and that limit;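 note: parasites exposed to compound for two days anaerobically before the ATP read; % is set by controls: 0 for no effect and ±100 for the full control effect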
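Viability, read as ATP luminescence: trophozoites at 100 cells/well, compound added, 48 hrs anaerobic at 37 deg C, then 15-30 min room-temperature development before reading.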
ClpP mod: qHTS Assay for Activators of ClpP; purified B. subtilis ClpP, FRET peptide cleavage, 20 min; Potency, µM (top dose mostly 57.5 µM), inactives show at the top dose activity change, negative = active; actives 1.9% (n = 340,000); active = well fitted falling curve with a large enough effect; inconclusive = small, poorly fitted or top-dose-only effect; inactive = no such curve, though single readings can be large or run the other way; note: potency is the fitted concentration of half-maximal effect; the source files actives as falling curves though it sought activators and does not explain the sign; nearly all actives have a fitted effect of over 65% in size
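FRET quenching reversal measured ClpP activation: 10 microg/mL B. subtilis ClpP at pH 8 with the FRET-FV decapeptide, read at 430 nm after 320 nm excitation. The 20-min minus 0-min signal was scaled between DMSO/no-enzyme wells and ADEP (5.8 microM final).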
p53 reactivation: re-activators of mutant p53; H1299 p53-A138V BP100-luciferase reporter, luminescence, 24 h; Potency, µM (top dose mostly 92.2 µM), for inactives: at the highest dose activity change, positive = activation, usual class: activators; actives 0.063% (n = 320,000); AID 504706; note: potency is the fitted concentration of half-maximal effect; % of control where 0% means no effect; nearly all actives have a fitted effect of over 45% in size
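p53-null H1299 cells stably carrying temperature-sensitive p53-A138V and a BP100-luciferase reporter were pinned with compounds (4-point, 1:5 series) and held 24 hrs at 37 deg C. Luminescence was read 10 min after detection reagent.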
B2AR arrestin: agonists driving beta-arrestin recruitment to human beta2-adrenergic receptor; beta-arrestin recruitment to beta2AR, cell-based reporter; Potency, µM (top dose mostly 46.1 µM), for the others: at the highest dose activation, most hits filed as activators; actives 0.02% (n = 330,000); AID 492947;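 note: potency is the fitted concentration of half-maximal effect; 0% = DMSO controls and full agonism = EC100 isoproterenol or metaproterenol; nearly all actives have a fitted effect of over 65% in size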
uPA surface inh: blocks generation of uPA at the cell surface | actives 0.31% (n = 330,000) | cell surface uPA generation assay, qHTS | Potency, µM (titrated, usually from 38.3 µM), inactives show top-dose activity change, negative = inhibition, actives largely listed as inhibitors; active = well fitted inhibition curve with a large enough effect; inconclusive = small, poorly fitted or top-dose-only effect; inactive = no such curve, though single readings can be large or run the other way; tested in mouse RAW 264.7 cells; note: potency is the fitted concentration of half-maximal effect; % is set by controls: 0 for no effect and ±100 for the full control effect; nearly all actives have a fitted effect of over 55% in size
* hit, by the source's call; ? = inconclusive; · = no result given; [ ] = another dose, or the depositor's remark. Unless noted, calls come from the whole dose curve; as a rule, active = well fitted curve in the direction sought with a large enough effect; inconclusive = small, poorly fitted or top-dose-only effect, or another doubt; inactive = no such curve, though single readings can be large; an effect the other way counts as inactive or inconclusive.

SMILES | Mito fusion act | Giardia kill | ClpP mod | p53 reactivation | B2AR arrestin | uPA surface inh
CCOC(=O)c1[nH]c2ccc(OC)cc2c1NC(=O)OC | -6.2% | -20.3 | 28.2µM* | -2.5% | 0.2% | 3.2%
O=S(=O)(c1cccc(Cl)c1)c1nnn2c1nc(NC1CCCC1)c1sccc12 | · | · | -5.7% | · | · | ·
CC1CCN(CCOc2ccc(OCc3ccccc3)cc2)CC1 | -0.7% | -1.5 | 3.16µM* | 21.2% | -0.2% | -5.7%
Cc1c(C#N)c(=O)oc2ccc3ccccc3c12 | 3.8% | -13.5 | 7.94µM* | 0.1% | -0.7% | -3.5%
CC(C)(C)NC(=O)C12CC3CC(CC(Cl)(C3)C1)C2 | 5.3% | -5.3 | -1.5% | 6.2% | -0.2% | 4.7%
Cc1ccc(/C=C2\CCCC3=C2NC(=S)NC3c2ccc(C)cc2)cc1 (centres undefined) | 0.6% | -8.7 | 15.8µM* | 5.4% | -0.2% | 1.0%
Nc1nc(-c2ccco2)nn1S(=O)(=O)c1ccccc1 | -1.3% | 10.6 | · | -0.1% | 0.1% | 10.6%
CCOc1nc(-c2ccccc2)ccc1-c1noc(COC)n1 | 6.8% | 1.6 | 35.5µM* | -8.2% | -0.6% | 1.7%
COc1cccc(CNc2nc3nc(C)c(Cl)c(C)n3n2)c1 | -4.4% | -6.8 | 31.6µM* | ? | -0.4% | 2.6%
CCCC(=O)Oc1c(Sc2ccc(Cl)cc2)c(C)nn1-c1ccccc1 | · | · | -3.5% | · | · | ·
Cc1ccc(-c2noc(-c3cccs3)n2)cc1 | 2.2% | 1.0 | -3.4% | ? | 0.4% | -21.4%
CCC(=O)Nc1cccc(C(=O)/C=C/c2ccccc2)c1 | 9.2% | -22.3 | 15.8µM* | -11.4% | 0.3% | -12.9%
C=CCSc1nc(C)cc(/C=C\c2ccccc2)c1C#N | -1.8% | 5.2 | 28.2µM* | 6.6% | -0.4% | ·
COc1c(CC=C(C)C)cc(C2CC(=O)c3c(O)cc(O)cc3O2)cc1CC=C(C)C (centres undefined) | 2.9% | -8.0 | -8.3% | -8.6% | 0.3% | 7.94µM*
CCOC(=O)CCNCc1ccc(F)cc1 | 0.7% | 0.6 | 17.8µM* | 0.1% | -0.1% | -1.5%
O=[N+]([O-])c1cc(S(=O)(=O)C(F)(F)F)ccc1N1CCN(c2ccccc2)CC1 | ? | 2.2 | -0.9% | 8.9% | -0.2% | -9.2%
COC(=O)c1ccc(COc2ccc3c(C)c(C)c(=O)oc3c2C)o1 | 2.8%[9.22 µM] | -2.3 | -13.2% | -0.6% | -0.2% | 3.9%
COc1ccccc1N1CCN(S(=O)(=O)CCNC(=O)c2cc(OC)c(OC)c(OC)c2)CC1 | -2.6% | 22.1 | -3.6% | -6.1% | 2.8% | 12.6µM*
C=CCNCCCCOc1ccc(OCc2ccccc2)cc1 | -2.4% | 25.3 | -1.0% | 21.9% | -0.2% | 11.2µM*
CCCN1/C(=C2/SC(=S)N(CC)C2=O)C=Cc2ccccc21 | -1.1% | 2.6 | 0.5% | -6.7% | -0.1% | -2.1%
CCOc1ccccc1CNC(=O)CCn1c(=O)c2cccn2c2ccc(F)cc21 | · | · | -13.5% | · | · | ·
CC1CCCN(C(=O)c2ccc([N+](=O)[O-])o2)C1 (centres undefined) | -4.4% | -84.3* | 2.3% | ? | -0.6% | -23.5%
O=[N+]([O-])c1cc(S(=O)(=O)Nc2ccccc2)ccc1N1CCN(c2ccccc2)CC1 | 20µM* | 22.1 | -27.2% | 9.6% | -0.1% | -4.4%
C[N+](C)(C)CCN(Cc1ccc(Cl)cc1)c1ccccn1 | -2.5% | -0.3 | 25.1µM* | 4.0% | -1.1% | 0.7%
O=C(COc1ccc(-c2ccccc2)cc1)NNC(=O)Nc1ccc(F)cc1F | -1.4% | -2.0 | 31.6µM* | -8.2% | -0.4% | 6.3%
SMILES | Mito fusion act | Giardia kill | ClpP mod | p53 reactivation | B2AR arrestin | uPA surface inh
CCCC(C(=O)NC1CCCCC1)N(Cc1ccco1)C(=O)CNS(=O)(=O)c1ccccc1 (centres undefined) | -1.6% | 0.1 | 0.2% | -6.9% | -0.3% | 0.4%
COc1cc2nc(N3CCCN(C)CC3)nc(Nc3ccncc3)c2cc1OC | · | · | 4.3% | · | · | ·
OC(C[n+]1ccccc1Cl)c1ccccc1 (centres undefined) | · | · | -4.2% | · | · | ·
CCOC(=O)NC1(C(F)(F)F)NC(=O)N(c2cccc(C(F)(F)F)c2)C1=O (centres undefined) | 1.3% | -13.5 | 0.9% | -1.8% | -0.4% | -1.7%
CCOc1cccc(C(=O)N(Cc2ccc(C(C)C)cc2)C2CCS(=O)(=O)C2)c1 (centres undefined) | · | · | 1.4% | · | · | ·
COc1ccccc1N1CCN(c2ncc(C(=O)N3CCN(c4cccc(Cl)c4)CC3)c3ccccc23)CC1 | -0.3% | 4.5 | · | 1.7% | -0.1% | 6.4%
CCc1ccccc1Oc1nc2cc(-c3cccc(OC)c3)sc2c(=O)n1C | · | · | 12.6µM* | · | · | ·
COc1ccc(-c2cc(-c3nc4ccccn4c3NCc3ccccc3)ccc2OC)cc1 | · | -2.5 | 3.4% | -8.6% | -3.7% | 5.62µM*
COc1ccc(N2CCN(C(=O)C3CCN(S(=O)(=O)c4cn(C)cn4)CC3)CC2)cc1 | · | · | -8.7% | · | · | ·
Cc1ccc(CN(CC(O)COc2cccc3[nH]cc(C)c23)C(C)(C)C)cc1 (centres undefined) | 5.62µM* | 33.3 | -2.4% | -0.4% | -0.3% | 5.9%
ClN=C1C=CC=CC1=NCl | · | · | -9.5% | · | · | ·
CCOc1ccccc1CNC(=O)c1cnc2sc(N(CC)CC)nn2c1=O | · | · | 8.91µM* | · | · | ·
CCOC(=O)c1ccccc1NC(=O)Cn1c2ncccc2c(=O)n1-c1ccccc1 | · | · | 11.2µM* | · | · | ·
CC(C)OCCCNC(=S)N1CCC(C(=O)c2ccc(Cl)cc2)CC1 | -4.8% | 5.2 | -0.4% | · | -0.8% | 0.7%
CCN(CC)CCNC(=O)C(=O)Nc1c2c(nn1-c1ccc(F)cc1)CSC2 | · | · | -2.4% | · | · | ·
O=C(CSc1ncccc1-c1nc2ccccc2[nH]1)NCc1ccco1 | 1.5% | -3.8 | 14.1µM* | ? | -1.2% | ·
CCCCOc1ccc(CC(=O)N(C)O)cc1 | · | · | -0.5% | · | · | ·
O=C(CSc1nc(=O)n2cc(Cl)ccc2n1)NCCc1ccccc1 | -6.2% | -1.0 | -10.4% | -4.2% | -0.3% | -20.2%
O=C(CC1N=C2c3ccccc3N=C(SCC(=O)Nc3cccc(Cl)c3)N2C1=O)NCc1cccs1 (centres undefined) | · | · | -6.1% | · | · | ·
COC(=O)c1ccc(Cn2cc(C(F)(F)F)cc([N+](=O)[O-])c2=O)cc1 | -0.7% | -94.6* | · | 5.5% | 0.4% | 3.7%
COc1ccccc1CC(=O)NC1CC1 | 0.1% | 9.1 | -0.2% | 1.8% | 0.1% | 6.5%
COc1ccccc1NC(=S)N/N=C1\CC(C)(C)Oc2ccc(O)cc21 | 3.9% | 37.9 | 25.1µM* | -1.0% | ? | 11.2%
Cc1cc([N+](=O)[O-])nn1Cc1ccc(C(=O)N/N=C/c2ccc(O)cc2O)cc1 | 0.1% | 6.3 | -0.8% | ? | -1.1% | 7.08µM*
Cc1cccc(-n2nc([N+](=O)[O-])c(=NC3CCN(Cc4ccccc4)CC3)n2O)c1 | ? | -84.4* | 1.0% | 14.1µM* | 0.0% | 2.82µM*
O=C(Cc1ccc(OCCc2ccccc2)cc1)NO | · | · | 1.2% | · | · | ·
